PKM2 activator: increases activity of human pyruvate kinase M2; purified PKM2, Kinase-Glo ATP luminescence, activation; response scale: 0% is enzyme alone, no compound; 0.34% of 260,000 active; Potency, µM (doses to about 57.5 µM), actives largely listed as activators; P14618; also: nearly all actives have a fitted effect of over 55% in size
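ATP formation by purified human PK-M2, quantified via coupled luciferase luminescence after 1 h at room temperature with 0.1 mM ADP and 0.5 mM PEP final.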
RECQ1 inh-1: inhibitors of human RECQ1 DNA helicase; 0.54% of 240,000 active; RECQ1 DNA unwinding, red fluorescence kinetic read; Potency, µM (top dose mostly 57.3 µM), actives largely listed as inhibitors; P46063; AID 2549; also: nearly all actives have a fitted effect of over 30% in size
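50 nM RECQ1T1 preincubated 15 min with compound in Tris pH 8.0 buffer with MgCl2, DTT, Tween-20 and 2.5 ug/ml poly(dI-dC); started with 200 nM TAMRA/BHQ-2 forked duplex and 2 mM ATP. Unwinding read as fluorescence (525/598 nm), two reads 2 h apart.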
BLM helicase inh: inhibitors of human Bloom syndrome helicase BLM. recombinant BLM DNA unwinding, fluorescence dequenching. Potency, µM (series often up to 56.1 µM), most hits filed as inhibitors. 0.2% of 350,000 active. AID 2528; also: nearly all actives have a fitted effect of over 35% in size
APE1 inh: blocks human APE1 abasic DNA cleavage; P27695; 0.35% of 350,000 active; recombinant APE1, TAMRA/BHQ-2 abasic DNA cleavage fluorescence; Potency, µM (titrated, usually from 65.8 µM), hits mostly inhibitors; also: nearly all actives have a fitted effect of over 55% in size
Target sequence (P27695 whole entry, looked up): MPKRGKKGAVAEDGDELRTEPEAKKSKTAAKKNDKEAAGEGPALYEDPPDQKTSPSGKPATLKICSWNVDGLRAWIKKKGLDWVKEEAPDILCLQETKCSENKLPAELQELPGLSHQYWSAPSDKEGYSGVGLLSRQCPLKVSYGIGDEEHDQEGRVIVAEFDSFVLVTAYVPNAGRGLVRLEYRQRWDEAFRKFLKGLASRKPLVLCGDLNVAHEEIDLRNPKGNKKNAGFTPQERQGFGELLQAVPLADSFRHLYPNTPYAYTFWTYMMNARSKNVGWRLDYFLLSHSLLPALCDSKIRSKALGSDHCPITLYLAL
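APE1 at 0.75 nM final was preincubated with compound 15 min at room temperature, then 50 nM double-stranded THF abasic-site substrate (5'-TAMRA/3'-BHQ-2) was added. Fluorescence (ex 525/em 598 nm) was read kinetically; third-minus-first read gave activity.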
JMJD2E inh: JMJD2E (human) inhibition. JMJD2E catalytic domain, FDH-coupled NADH fluorescence (FDH is formaldehyde dehydrogenase). Potency, µM (highest dose often 57.1 µM), usual class: inhibitors. 1.6% of 230,000 active. AID 2147; active = well fitted inhibition curve with a large enough effect, not every such curve was filed as active; inconclusive = small, poorly fitted or top-dose-only effect, or another doubt; inactive = no such curve, though single readings can be large or run the other way; also: nearly all actives have a fitted effect of over 50% in size
Target sequence (B2RXH2 1-337 limits assumed): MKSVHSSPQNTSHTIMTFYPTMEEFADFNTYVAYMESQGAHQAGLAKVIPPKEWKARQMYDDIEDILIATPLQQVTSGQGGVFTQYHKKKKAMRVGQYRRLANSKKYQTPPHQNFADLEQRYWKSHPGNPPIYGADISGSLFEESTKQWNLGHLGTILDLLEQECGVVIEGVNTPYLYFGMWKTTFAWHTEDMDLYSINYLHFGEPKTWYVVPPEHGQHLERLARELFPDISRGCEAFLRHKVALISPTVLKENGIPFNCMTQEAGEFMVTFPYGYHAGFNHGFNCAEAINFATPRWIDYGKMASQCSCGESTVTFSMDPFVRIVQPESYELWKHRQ
RECQ1 inh conf: confirmation of human RECQ1 helicase inhibitors; shares compounds with RECQ1 inh-1; RECQ1 helicase DNA unwinding, fluorescence; Potency, µM (titrated, usually from 229 µM), most hits filed as inhibitors; 28% of 610 active; AID 2708; also: nearly all actives have a fitted effect of over 45% in size
RECQ1 ADP FP: ADP displacement flagged in RECQ1 inhibitor counter-screen; shares compounds with RECQ1 inh-1; ADP fluorescence polarization displacement counterscreen; Potency, µM (doses to about 228 µM), hits mostly inhibitors; 27% of 530 active; AID 2711; also: nearly all actives have a fitted effect of over 45% in size
RECQ1 inh-2: RECQ1 helicase inhibition confirmed, round 2; Potency, µM (doses to about 119 µM), actives largely listed as inhibitors; 15% of 1,100 active; AID 504841; shares compounds with RECQ1 inh-1; recombinant RECQ1 DNA unwinding, red fluorescence; also: nearly all actives have a fitted effect of over 50% in size
Numbers stand for hits; - = inactive; ? = inconclusive; . = no result shown; [ ] = remark or other dose. Only a selection was taken, and hits are over-represented in it overall. Unless noted, calls follow the shape of the dose curve; as a rule, active = well fitted curve in the direction sought with a large enough effect; inconclusive = small, poorly fitted or top-dose-only effect, or another doubt; inactive = no such curve, though single readings can be large; an effect the other way counts as inactive or inconclusive.

SMILES	PKM2 activator	RECQ1 inh-1	BLM helicase inh	APE1 inh	JMJD2E inh	RECQ1 inh-2	others
CCOC(=O)c1c(C)[nH]c(C)c1S(=O)(=O)NCC(=O)N1CCN(c2cccc(C)c2)C(C)C1 (stereo not drawn)	.	.	-	.	.	.
COc1ccccc1NC(=O)Nc1ccnn1C1CCCCC1	-	-	-	-	-	.
CC(=O)Nc1ccc(-n2nnnc2SCC(=O)Nc2cccc(NC(=O)c3ccco3)c2)cc1	?	?	-	?	?	?
O=C(O)CSC1CC(=O)N(c2ccc(Cl)cc2)C1=O (stereo not drawn)	-	-	-	-	-	.
Cn1c(=O)n2n(c1=O)[C@H]1[C@H](O)[C@H]3O[C@@H]3/C(=N/OC[C@@H](O)COCc3ccco3)[C@@H]1CC2	.	-[11.5 µM]	-[12.4 µM]	-[12.4 µM]	.	.
O=C1C(Nc2ccccc2)=C(N2CCCCC2)C(=O)c2ccccc21	-	-	-	-	-	.
CCCn1c(C)nc2c(NCCCN(CCO)CCO)nc(C)nc21	-	-	-	-	-	.
C[C@@H](c1ccccc1)N1C(=O)[C@H]2[C@H]3[C@H](O)[C@H](O)C/C(=N/NC(=O)OCc4ccccc4)[C@@H]3CC[C@@H]2C1=O	.	-[11.5 µM]	-[12.4 µM]	-[12.4 µM]	.	.
O=C(Nc1ncnc2c1ncn2[C@@H]1O[C@@H]2COP(=O)(O)O[C@H]2[C@H]1O)c1ccccc1	.	-	-	-	.	.
CC(OCc1ccccc1)C(NC(=O)OC(C)(C)C)C(=O)NC1COC2CC(n3ccc(=O)[nH]c3=O)OC12 (stereo not drawn)	.	-	-	-	.	.
CCOC(=O)c1ccc(NC(=S)N2CCSC2c2ccc(OC)cc2)cc1 (stereo not drawn)	-	-	-	-	-	.
Cc1[nH]c2ccccc2c1C(=O)C(=O)N1CCCc2ccccc21	-	-	-	-	-	.
COc1ccc(C(=O)COC(=O)/C=C/c2ccc(S(=O)(=O)Nc3cccc(S(N)(=O)=O)c3)cc2)cc1	-	-	-	-	-	.
CCC=O	.	-	.	-	.	.
O=C1OC(c2ccc(F)cc2)=C/C1=C\c1ccc([N+](=O)[O-])o1	-	22µM	-	-	?	.	RECQ1 inh conf=-
O=C(COC(=O)CCC(=O)c1ccc(Cl)cc1)NCc1ccco1	-	?	-	?	-	?
CCOc1cc(C2C3=C(CCCC3=O)NC3=C2C(=O)CCC3)cc(Cl)c1O	-	-	-	-	?	.
Cc1nc2c(ccc3nc(NC(=O)C(c4ccccc4)c4ccccc4)sc32)s1	-	25µM	-	?	-	-
Cc1cccc(-c2csc(N3CCC(C(N)=O)CC3)n2)c1	.	.	.	-	.	.
CN(C)C=O	.	-	.	-	.	.
O=C(COC(=O)c1cccc(S(=O)(=O)N2CCN(c3ccccc3)CC2)c1)NCc1ccco1	-	35µM	18µM	?	-	?
N/C(=N\NC(=O)c1ccccc1Cl)c1cc2ccccc2oc1=O	-	28µM	-	-	-	-
CCc1ccc(/C=C/C(=O)c2cc(Br)ccc(=O)c2O)cc1	-	?	-	?	?	?
COC(=O)COc1ccc(C2Nc3c(Cl)ccc(C(=O)O)c3C3C=CCC32)cc1 (stereo not drawn)	?	28.2µM	-	?	?	?
C#CCCCO/N=C1/C[C@@H](O)[C@@H](O)[C@@H]2[C@@H]3C(=O)N(C4CCCCC4)C(=O)[C@H]3CC[C@H]12	.	-[11.5 µM]	-[12.4 µM]	-[12.4 µM]	.	.
SMILES	PKM2 activator	RECQ1 inh-1	BLM helicase inh	APE1 inh	JMJD2E inh	RECQ1 inh-2	others
Cc1ccc(C(C)(C)c2ccc(C)cc2)cc1	.	.	-	.	.	.
COc1ccc(-c2nc3cnc(N4CCN(C)CC4)nc3n(-c3ccc(OC)cc3)c2=O)cc1	.	-	-	-	.	.
CCOC(=O)C1=C(N)n2c(s/c(=C\c3ccco3)c2=O)=C(C(=O)OC(C)C)C1c1ccco1 (stereo not drawn)	-	32µM	-	?	?	-
CN(Cc1ccccc1)C(=O)C1CCN(S(=O)(=O)Cc2ccccc2)CC1	.	.	-	.	.	.
C[C@H]1c2cccc(O)c2C(O)=C2C(=O)[C@]3(O)C(O)=C(C(N)=O)C(=O)[C@@H](N(C)C)C3[C@@H](O)C21 (stereo partly drawn)	.	.	.	-	.	.
COC(=O)[C@H]1C(OC)[C@@H](OC(=O)c2cc(OC)c(OC)c(OC)c2)C[C@@H]2CN3CCc4c([nH]c5cc(OC)ccc45)[C@H]3C[C@H]21 (stereo partly drawn)	.	-	-	-	?	.
O=C1c2ccccc2C(=O)c2c(NCCCN(CCO)CCO)cccc21	-	20µM	16µM	?	-	18µM
Cc1c(C(=O)OCC(=O)N2CCC(C)CC2)oc2ccccc12	.	.	.	-	.	.
Cc1ccc(S(=O)(=O)N(C)C)cc1NC(=O)COC(=O)c1n[nH]c(=O)c2ccccc12	-	-	-	-	-	.	RECQ1 inh conf=-;RECQ1 ADP FP=?
CCc1ccc(-n2nnnc2SCC(=O)Nc2ccc(NC(C)=O)cc2)cc1	-	.	-	-	.	.
CCCCc1cc2c(cn1)=C(OC(=O)c1ccco1)C(C)(OC(=O)CC)C(=O)C=2 (stereo not drawn)	-[11.5 µM]	-[11.5 µM]	-[12.4 µM]	-[12.4 µM]	-[11.4 µM]	.
CO[C@H]1COC(=O)[C@H](C)NC(=O)C/C=C\[C@@H](C)[C@@H](NS(=O)(=O)c2ccc(C)cc2)COC(=O)C/C=C\[C@@H]1C	.	-[11.5 µM]	-[12.4 µM]	?	.	.
Cc1cc(/C=C2/NC(=S)NC2=O)c(C)n1-c1cccnc1	-	?	-	-	-	.
COc1ccc(S(=O)(=O)NCCSCc2ccco2)cc1	-	?	-	?	-	-
O=c1[nH]c2cc3c(cc2cc1CN(Cc1cccs1)Cc1nnnn1Cc1ccco1)OCCO3	?	?	-	40µM	?	-
O=C(NCCO)Nc1ccc2nc(-c3ccco3)c(-c3ccco3)nc2c1	-	-	?	-	-	.
CC1=NN(c2ccccc2)C(=O)/C1=C/c1cccs1	?	-	-	-	?	.
O=C(Nc1ccc(-n2nncc2-c2ccco2)cc1)c1cc2ccccc2oc1=O	-	6.3µM	-	?	-	?	RECQ1 inh conf=4.5µM;RECQ1 ADP FP=-
COC(=O)c1ccc(CC(=O)c2c(C)cc(O)cc2O)o1	-	?	-	?	18µM	?
CC#CCN1c2ccccc2[C@]23C[C@@H](C(=O)OC)N(S(=O)(=O)c4ccc([N+](=O)[O-])cc4)C2=NC(C(=O)OC)=C(C(=O)OC)[C@H]13	-[11.5 µM]	-[11.5 µM]	-[12.4 µM]	-[12.4 µM]	-[11.4 µM]	.

Screening data: PubChem BioAssay, National Center for Advancing Translational Sciences (NCATS)
